Source: the supplement of paper PMC7156485
± gives the standard deviation of the averaged measurements.

test system: HCC1569; test: cell number relative to DMSO (% of DMSO); higher = more cells (less growth inhibition / toxicity); settings: concentration: 10 µM; 24 h
Summary of the method: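 HCC1569 and TDF cells (800 per well, 384-well plates, RPMI with 10% FBS) were treated with compounds at 10 µM for 24 h at 37 °C, in triplicate. Cells were fixed in 3.7% formaldehyde and stained with a rabbit anti-H1.0 antibody, an AlexaFluor 647 secondary and DAPI; six fields per well were imaged at ×10. H1.0 nuclear intensity or cell number is expressed as percent of the plate DMSO control, taking the median of replicates. HCC1569 values were smoothed for positional effects.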
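Also: TDF denotes transformed human dermal fibroblasts of mesenchymal origin.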

| SMILES | cell number |
| --- | --- |
| CN(CCOc1ccc(CC2SC(=O)NC2=O)cc1)c1ccccn1.O=C(O)C=CC(=O)O (stereo not given) [Rosiglitazone maleate] | 103 |
| CC(C)C(CO)Nc1nc(Nc2ccc(C(=O)O)c(Cl)c2)c2ncn(C(C)C)c2n1 (stereo not given) | 100 |
| CCCOC(=O)c1c(-c2ccccc2)nc(CC)c(C(=O)SCC)c1CCC | 102 |
| CCN(CC)CCOC(=O)c1cc(Cl)c(N)cc1OC.Cl [SDZ-205,557 hydrochloride] | 105 |
| CC(C)C[C@H](NC(=O)C(O)[C@H](N)Cc1ccc([N+](=O)[O-])cc1)C(=O)O.Cl (stereo not given in full) | 104 |
| CCCCCC=CCC=CCCCCCCCC(=O)O [9(E),12(E)-Octadecadienoic acid] | 96.5 |
| O=C1Nc2cc(Br)ccc2C1=C1N=c2ccccc2=C1NO [(2'Z,3'E)-6-Bromoindirubin-3'-oxime] | 54.7 |
| CCCCCCC=CCCCCCCCCC(=O)O [10(Z)-Heptadecenoic acid] | 99.6 |
| O=C(O)c1ccccc1Nc1cccc(OCc2ccc3ccccc3n2)c1 | 104 |
| Cl.O[C@H](c1cc(C(F)(F)F)nc2c(C(F)(F)F)cccc12)[C@@H]1CCCCN1 | 52 |
| CC(=O)SCC[N+](C)(C)C.[Cl-] [Acetylthiocholine chloride] | 102 |
| Oc1cc(O)c2c(c1)OC(c1ccc(O)c(O)c1)C(O)C2 (single isomer, unassigned; (+)) [(+)-Catechine] | 102 |
| CC1(NC2=NS(=O)(=O)c3sc(Cl)cc3N2)CC1 | 101 |
| CCC=CCC=CCC=CCC=CC=CC(O)CCCC(=O)O (racemic) | 106 |
| Cl.Cn1ccc2cc3c(cc21)CCN3C(=O)Nc1cccnc1 | 101 |
| CCNC(=O)N1CCN(CCCC(c2ccc(F)cc2)c2ccc(F)cc2)CC1.Cl [Amperozide hydrochloride] | 94.2 |
| Cc1cn2cc(C(=O)N(C)CCO)cc(N[C@@H]3CCOc4cccc(C)c43)c2n1 | 97.8 |
| COc1cc(Oc2ccnc3cc(OC)c(OC)cc23)ccc1NC(=O)NC(C)c1nccs1 (stereo not given) | 68.5 |
| N[C@@H](Cc1ccc(F)cc1)C(=O)O [p-Fluoro-L-phenylalanine] | 104 |
| NC(N)=NC(N)=Nc1ccccc1 [1-Phenylbiguanide] | 105 |

| SMILES | cell number |
| --- | --- |
| COC(=O)C1C(O)CCC2CN3CCc4c([nH]c5ccccc45)C3CC21.Cl (stereo not given) | 102 ± 5.1 |
| CC1CN(S(=O)(=O)c2cccc3cnccc23)CCN1.Cl.Cl (stereo not given) | 111 |
| CC(NC(=O)C(C#N)=Cc1ccc(O)c(O)c1)c1ccccc1 (stereo not given) [Tyrphostin AG 835] | 87.3 |
| CCCCCC#CCC#CCC#CCC#CCCCC(=O)O | 104 |
| CC(C)CCNC(=O)C(CC(C)C)NC(=O)C1OC1C(=O)O (stereo not given) | 106 |
| COc1ccccc1OCCNCC(O)COc1cccc2[nH]c3ccccc3c12 (stereo not given) [Carvedilol] | 92.6 ± 15 |
| CNC1C(O)C(NC)C2OC3(O)C(=O)CC(C)OC3OC2C1O (stereo not given) [Spectinomycin] | 104 |
| CC1OC(OCC2OC(Oc3c(-c4ccc(O)c(O)c4)oc4cc(O)cc(O)c4c3=O)C(O)C(O)C2O)C(O)C(O)C1O (stereo not given) [Rutin] | 107 |
| CCCCCCC=CC=CCCCCCCCC(=O)O [9(Z), 11(Z)-octadecadienoic acid] | 99.8 |
| CN1C(=O)CC(C(=O)O)C1c1cccnc1 (stereo not drawn) [Trans-4-Cotininecarboxylic acid] | 98.4 |
| CN(C)CCCN1c2ccccc2Sc2ccccc21.Cl [Promazine hydrochloride] | 103 |
| CC1=CC(=O)C2=C(C)CCC3C(C)C(=O)OC3C12 (stereo not given) [Leucomisine] | 99.3 |
| CCCCCC=CCC=CC=CC(O)CC=CCCCC(=O)O (stereo not given) | 98.1 |
| CC(C)CC(NC(=O)C1OC1C(=O)O)C(=O)NCCCCN=C(N)N (stereo not given) | 99.92 ± 0.64 |
| CC(CN1c2ccccc2Sc2ccccc21)N(C)C.Cl (stereo not given) | 105 |
| Cl.Cl.Fc1ccc(C(c2ccc(F)cc2)N2CCN(CC=Cc3ccccc3)CC2)cc1 [Flunarizine dihydrochloride] | 101 |
| COc1nccc(-c2c(-c3ccc(F)cc3)ncn2C2CCNCC2)n1 | 93.7 |
| CCCCCCCCCCCCCCCCCC(=O)OC(CC(=O)O)C[N+](C)(C)C.[Cl-] (racemic) [DL-Stearoylcarnitine chloride] | 101 |
| Cc1ccc(-c2ncc(Cl)cc2-c2ccc(S(C)(=O)=O)cc2)cn1 [Etoricoxib] | 106 |
| O=C(NC(NC(=S)Nc1ccc(F)c([N+](=O)[O-])c1)C(Cl)(Cl)Cl)C(c1ccccc1)c1ccccc1 (stereo not given) | 58.2 |
